Shown are actives, neighbours in structure and some others; about 9.9% of the full set was active somewhere.
SW480 rerep: DNA re-replication induction in SW480 cells. 340,000 compounds, 1.8% hits. SW480 DNA re-replication, Hoechst DNA content imaging, 48 h. Potency, µM (top dose mostly 46.1 µM), most hits filed as activators; also: nearly all actives have a fitted effect of over 55% in size
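Per well, 250 cells were exposed to pinned compound for 48 hr. Nuclear DNA was visualised with Hoechst (40 min, 37 C) and total object intensity recorded by fluorescence scanning.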
MCF10A rerep: induces DNA re-replication in MCF 10a normal breast cells; MCF 10A DNA re-replication, Hoechst nuclear intensity, 48 h; Potency, µM (top dose mostly 46.1 µM), most hits filed as activators; 350,000 compounds, 2.9% hits; AID 624296; also: nearly all actives have a fitted effect of over 50% in size
KB-V1 MDR tox: KB-V1 MDR subline cytotoxicity | AID 1347076 | 400,000 compounds, 3.4% hits | Potency, µM (doses to about 46.1 µM), usual class: cytotoxic | KB-V1 MDR cells viability, CellTiter-Glo, 72 h; also: nearly all actives have a fitted effect of over 60% in size
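Cytotoxicity toward P-gp-expressing KB-V1 cells was determined as loss of CellTiter-Glo luminescence after 72 h at 37 degrees C. Compounds were tested in quantitative HTS format across a concentration range, with curves fitted to normalized data.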
IL1B secr inh: inflammasome signaling inhibition, IL-1 beta readout; THP-1 LPS/ATP IL-1B secretion, AlphaLISA, 16 h; hits give low values; activity change, % at 57.5 µM; 360,000 compounds, 4.7% hits; in the data active = activity change below about -50%; inconclusive = mostly about -30% to -49%
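THP-1 cells pretreated 1 hr with compounds (up to 57.5 uM final), then stimulated with LPS (250 ng/mL final) plus ATP (1.25 mM final); secreted IL-1B measured by AlphaLISA after 16 hr, decreased signal indicating inhibition.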
KB-3-1 tox: KB-3-1 parental cell cytotoxicity. AID 1347075. KB-3-1 viability, CellTiter-Glo ATP luminescence, 72 h. 400,000 compounds, 1.4% hits. Potency, µM (series often up to 46.1 µM), hits mostly cytotoxic; also: nearly all actives have a fitted effect of over 60% in size
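Luminescent ATP read-out (CellTiter-Glo) measures survival of drug-naive KB-3-1 cells after 72 h compound exposure at 37 °C. Titration series was screened from lowest to highest concentration, with DMSO vehicle plates as background controls.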
A number is an active result; ! = not confirmed by another sample. Unless noted, calls follow the shape of the dose curve; as a rule, active = well fitted curve in the direction sought with a large enough effect; inconclusive = small, poorly fitted or top-dose-only effect, or another doubt; inactive = no such curve, though single readings can be large; an effect the other way counts as inactive or inconclusive.

Results for CCOC(=O)c1ccc(N2C(=O)c3n[nH]c(-c4ccco4)c3C2c2cccc([N+](=O)[O-])c2)cc1 (centres undefined) ?
SW480 rerep: inactive; MCF10A rerep: inconclusive; KB-V1 MDR tox: 18.4µM; IL1B secr inh: -82.7; KB-3-1 tox: inconclusive

Results for CNC(=O)C1Cc2c(-c3ccccc3Oc3ccccc3)ccnc2O1 (centres undefined) ?
KB-V1 MDR tox: inactive; IL1B secr inh: inactive; KB-3-1 tox: inactive

Results for COc1ccc(CCNC(=S)Nc2ccc(C(C)C)cc2)cc1 ?
SW480 rerep: inactive; MCF10A rerep: inconclusive; KB-V1 MDR tox: 23µM; IL1B secr inh: inactive; KB-3-1 tox: inconclusive

How did CCOc1ccc(NC(=O)C2CCN(S(=O)(=O)c3cccs3)CC2)cc1 do in these assays?
SW480 rerep: inactive; MCF10A rerep: inactive; KB-V1 MDR tox: inconclusive; IL1B secr inh: -58.4; KB-3-1 tox: inconclusive

Results for C=CCn1c(-c2ccccc2)cc(SC)c(C#N)c1=O ?
SW480 rerep: inactive; MCF10A rerep: inactive; KB-V1 MDR tox: inactive; IL1B secr inh: inactive; KB-3-1 tox: inactive

How did Cc1ccc(N(C)C(=O)Cn2cc(S(=O)(=O)N3CCCC3)c(S(=O)(=O)N3CCCC3)c2)cc1 do in these assays?
KB-V1 MDR tox: inactive; KB-3-1 tox: inactive

How did CC(C)N1CCC1(C)C(=O)Nc1cc(-c2ccccc2)nn1C (centres undefined) do in these assays?
KB-V1 MDR tox: inactive; IL1B secr inh: inactive; KB-3-1 tox: inactive

Results for Oc1cc(CNCc2ccccc2)c(O)cc1CNCc1ccccc1 ?
SW480 rerep: 13µM; MCF10A rerep: inconclusive; KB-V1 MDR tox: inactive; IL1B secr inh: inactive; KB-3-1 tox: inactive

Results for COCC(=O)N1CCC(n2nccc2NC(=O)c2ccccc2OC)CC1 ?
SW480 rerep: inactive; MCF10A rerep: inactive; KB-V1 MDR tox: inactive; IL1B secr inh: inactive; KB-3-1 tox: inactive

Results for CCn1ccc2cc(S(=O)(=O)N3CCC(C(=O)NCCOC)CC3)ccc21 ?
KB-V1 MDR tox: inconclusive; KB-3-1 tox: inactive

How did Cc1cc(C)c(C(=O)c2ccc(C(=O)NC(C)(C)C)cc2)c(C)c1 do in these assays?
SW480 rerep: inactive; MCF10A rerep: inactive; KB-V1 MDR tox: inactive; IL1B secr inh: inactive; KB-3-1 tox: inactive

How did Cc1nc2nc(-c3ccc(F)cc3)cn2nc1C do in these assays?
SW480 rerep: inactive; MCF10A rerep: inactive; KB-V1 MDR tox: inactive; IL1B secr inh: inactive; KB-3-1 tox: inconclusive

Results for CCc1nn(CC(=O)NCc2ccc(OC)cc2OC)c(=O)c2cc3c(OC)cccc3n12 ?
KB-V1 MDR tox: inactive; KB-3-1 tox: inactive

What do the screens show for `COC(=O)c1cccc(NC(=O)CC2C(=O)NCCN2C(=O)c2ccc(F)cc2F)c1` (centres undefined)?
SW480 rerep: inactive; MCF10A rerep: inactive; KB-V1 MDR tox: inactive; IL1B secr inh: inactive; KB-3-1 tox: inactive

What do the screens show for `CCCCOc1ccc(C(=O)N/N=C/c2cn[nH]c2-c2ccc(OC)c(OC)c2)cc1`?
SW480 rerep: inactive; MCF10A rerep: inactive; KB-V1 MDR tox: inactive; IL1B secr inh: -56.0; KB-3-1 tox: inactive

How did CCC(=O)N1CCc2cc(Br)cc(S(=O)(=O)CCC(=O)Nc3cccc(Cl)c3)c21 do in these assays?
KB-V1 MDR tox: inactive; KB-3-1 tox: inactive

How did Cc1ccccc1NC(=O)Cn1nnc(C(=O)NCc2ccco2)c1N do in these assays?
SW480 rerep: 15µM; MCF10A rerep: inconclusive; KB-V1 MDR tox: inconclusive; IL1B secr inh: inactive; KB-3-1 tox: 18µM!

What do the screens show for `CCn1cnc2cc(NCc3ccc(Cl)cc3)ccc21`?
SW480 rerep: inactive; MCF10A rerep: inactive; KB-V1 MDR tox: inactive; IL1B secr inh: inconclusive; KB-3-1 tox: inactive

Results for CCN(CC)CCCNC(=O)c1ccc2c3n(nc2c1)-c1ccc(Cl)cc1CO3 ?
SW480 rerep: inactive; MCF10A rerep: inactive; KB-V1 MDR tox: inactive; IL1B secr inh: -60; KB-3-1 tox: inactive

Results for CC(=O)c1c(C)oc2c1cc(NS(=O)(=O)c1ccc(Br)cc1)c1ccccc12 ?
KB-V1 MDR tox: inconclusive; KB-3-1 tox: 5.2µM

Results for CCOC(=O)c1csc(NC(=O)c2ccc3c(c2)OCCO3)n1 ?
SW480 rerep: inactive; MCF10A rerep: inactive; KB-V1 MDR tox: inconclusive; IL1B secr inh: inactive; KB-3-1 tox: inactive

Bioassay records as filed in PubChem.
